Measurements reported in publication PMC5540273 (PLoS ONE, 2017).

Assays:
Settings in all cases: concentration: 1 μM, replicates: in singlicate; n = 1
[1] = test system: GRK1
[2] = test system: T1, GRK2
T1 construct: gene ADRBK1

[3] = test system: T2, GRK3
T2 construct: gene ADRBK2

[4] = test system: GRK4
[5] = test system: GRK7
[6] = test system: GSK3A
[7] = test system: GSK3B
[8] = test system: T3, HASPIN
T3 construct: gene GSG2

[9] = test system: HCK
[10] = test system: HIPK1
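Also: KINOMEscan kinase panel screen.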

Row | Structure (SMILES) | %Inh [1] [%] | %Inh [2] [%] | %Inh [3] [%] | %Inh [4] [%] | %Inh [5] [%] | %Inh [6] [%] | %Inh [7] [%] | %Inh [8] [%] | %Inh [9] [%] | %Inh [10] [%]
1 | Nc1nc(-c2ccc3c(N)n[nH]c3c2)cc(N2CCC[C@@H](C(=O)Nc3ccccc3)C2)n1.O=C(O)C(F)(F)F.O=C(O)C(F)(F)F [GSK2288359] | 0 | 0 | 0 | 27 | 0 | 20 | 14 | 0 | 0 | 0
2 | CC(C)N1CCC(n2cnc(-c3ccc(F)cc3)c2-c2ccnc(N)n2)CC1 [SB-223132] | 0 | 0 | 0 | 4 | 0 | 17 | 0 | 12 | 0 | 30
3 | CNc1nccc(-c2c(-c3ccc(F)cc3)ncn2CCCN2CCOCC2)n1 [SB-222516] | 22 | 0 | 23 | 0 | 0 | 0 | 14 | 8 | 0 | 0
4 | c1ccc(-c2ccc3c(-c4ccnc(Nc5ccc6c(c5)OCCO6)n4)cnn3n2)cc1 [GW818941] | 0 | 7 | 0 | 11 | 0 | 12 | 0 | 0 | 16 | 0
5 | COc1ccc(NC(=O)c2ccc(-c3cc(-c4nnc(C)o4)ccc3C)cc2)cc1 [GW595885] | 0 | 0 | 99.2 | 22 | 0 | 32 | 0 | 21 | 0 | 0
